# Gal4-VP16 FLuc: VP16 counterscreen qHTS for inhibitors of ROR gamma transcriptional activity. Drosophila S2 Gal4-VP16 UAS-luciferase, luminescence, 20 h. AID 2546, 2010. 310,000 compounds, 3.5% hits. Potency, µM (doses to about 53.6 µM), without a hit: at the top dose activity, negative = inhibition, usual class: inhibitors;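 further: Gal4-VP16 expression switched on by copper sulfate through the metallothionein promoter; potency means the concentration at half of the fitted maximal effect; on the % scale 0 is the no-effect control and ±100 the full control effect; nearly all actives have a fitted effect of over 50% in size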
# CtBP-E1A inh: qHTS Assay for Inhibitors of the CtBP/E1A Interaction. 340,000 compounds, 0.49% hits. CtBP / adenovirus E1A interaction (AlphaScreen). AlphaScreen GST-E1A/His-CtBP binding, 1536-well; hits give low values. activity change, % (no concentration beside the values); in the data active means activity change below about -65%; inconclusive means mostly about -30% to -63%; further: on the % scale 0 is the no-effect control and ±100 the full control effect
#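 Steps: dispense buffer (Tris pH 8.0, NaCl 300 mM, TCEP 1 mM, BSA, Tween 20); add 5X protein mix (GST-E1A, His-CtBP, 125 nM each); pin 23 nL compound; 2 h at 37 °C, dark; add 5X beads (50 ug/mL); 1 h; read.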
# Six1-Eya2 inh: qHTS Assay for Inhibitors of the Six1/Eya2 Interaction | Homeobox protein SIX1 (Homo sapiens) + Protein phosphatase EYA2 (Homo sapiens), … | activity change, % (test concentration not listed) | AlphaScreen GST-Six1/His-Eya2 binding, biochemical; hits give low values | 360,000 compounds, 0.56% hits; in the data active means activity change below about -65%; inconclusive means mostly about -30% to -63%; further: on the % scale 0 is the no-effect control and ±100 the full control effect
# Target sequence (O00167 whole entry, looked up): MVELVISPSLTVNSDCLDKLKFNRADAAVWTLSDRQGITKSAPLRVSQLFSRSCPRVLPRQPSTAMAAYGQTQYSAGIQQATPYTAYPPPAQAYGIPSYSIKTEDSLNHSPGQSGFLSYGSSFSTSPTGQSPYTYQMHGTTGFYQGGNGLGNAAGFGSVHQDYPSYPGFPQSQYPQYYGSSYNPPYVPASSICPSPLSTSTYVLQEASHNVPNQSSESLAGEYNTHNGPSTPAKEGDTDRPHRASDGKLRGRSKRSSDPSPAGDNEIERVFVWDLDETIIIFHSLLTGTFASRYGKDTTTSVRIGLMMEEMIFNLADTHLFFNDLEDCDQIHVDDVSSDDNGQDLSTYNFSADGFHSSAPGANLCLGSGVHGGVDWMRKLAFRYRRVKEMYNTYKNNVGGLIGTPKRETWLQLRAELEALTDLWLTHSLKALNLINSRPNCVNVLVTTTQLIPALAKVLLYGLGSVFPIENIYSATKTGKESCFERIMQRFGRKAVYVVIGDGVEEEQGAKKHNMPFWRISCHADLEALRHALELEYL
# Target sequence (Q15475 whole entry, looked up): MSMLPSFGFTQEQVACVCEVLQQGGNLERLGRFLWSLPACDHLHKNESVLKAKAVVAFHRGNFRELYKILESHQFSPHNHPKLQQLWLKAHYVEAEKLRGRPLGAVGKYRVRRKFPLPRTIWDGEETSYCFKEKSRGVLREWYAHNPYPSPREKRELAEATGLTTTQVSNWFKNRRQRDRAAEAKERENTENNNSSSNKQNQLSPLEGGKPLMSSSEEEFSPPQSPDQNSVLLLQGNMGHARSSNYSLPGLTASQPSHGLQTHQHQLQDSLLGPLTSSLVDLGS
#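 Compounds are tested against tagged Six1 and Eya2 proteins bridged by glutathione donor and nickel acceptor beads; after a one-hour incubation at 37 °C without light, AlphaScreen emission is recorded.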
# RORgamma inh: qHTS for inhibitors of ROR gamma transcriptional activity. Nuclear receptor ROR-gamma (Mus musculus), P51450. Drosophila S2 Gal4-RORgamma UAS-luciferase reporter, 20 h. Potency, µM (highest dose often 53.6 µM), for the others: at the highest dose activity change, negative = inhibition, actives largely listed as inhibitors. 310,000 compounds, 5.4% hits; further: potency means the concentration at half of the fitted maximal effect; on the % scale 0 is the no-effect control and ±100 the full control effect; nearly all actives have a fitted effect of over 60% in size
#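 A Gal4/UAS one-hybrid system in insect cells: metallothionein-promoter Gal4–ROR gamma fusion plus Photinus luciferase reporter. Copper sulfate 700 uM final, 20 hr ambient incubation, luminescent detection after 10 min with reagent.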
# p53 reactivator: qHTS assay for re-activators of p53 using a Luc reporter. H1299 p53-A138V BP100-luciferase reporter, luminescence, 24 h. Potency, µM (doses to about 92.2 µM), without a hit: top-dose activity change, positive = activation, actives largely listed as activators. 320,000 compounds, 0.063% hits; further: potency means the concentration at half of the fitted maximal effect; % of control where 0% means no effect; nearly all actives have a fitted effect of over 45% in size
#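 H1299 (p53-null), stable ts p53-A138V + BP100-Luc; 1000 cells/well, Opti-MEM/10% FBS; cpd 4 pt, 1:5; 24 h, 37 deg C, 5% CO2; detection reagent 10 min RT; luminescence.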
# Active calls of the source: *; ? = inconclusive; nt = no result shown. The list is not random: actives were taken first. Their share in the collection is about 5.4%. Unless noted, the call rests on the fitted dose curve; in most records, active means well fitted curve in the direction sought with a large enough effect; inconclusive means small, poorly fitted or top-dose-only effect, or another doubt; inactive means no such curve, though single readings can be large; an effect the other way counts as inactive or inconclusive.
SMILES,Gal4-VP16 FLuc,CtBP-E1A inh,Six1-Eya2 inh,RORgamma inh,p53 reactivator
CCOC(=O)N1CCN(c2ccc([N+](=O)[O-])cc2)CC1,-9%,1,-3,31%,4%
Cn1c(N/N=C/c2ccccc2)nc2sc3c(c2c1=O)CCC3,7.1µM*,?,-71*,1.6µM*,3%
Clc1cnc(N/N=C/c2cccs2)c(Cl)c1,?,21,13,7.9µM*,?
CCc1nc2ccccc2c(C(=O)OCC(=O)Nc2cccc(S(=O)(=O)N3CCOCC3)c2)c1C,?,?,?,?,-4%
COc1cccc(Nc2ncc3nc(-c4cccs4)c(=O)n(C[C@H]4CCCO4)c3n2)c1,-15%,nt,nt,?,nt
Cc1ccc(C(C)C)c(OCc2ccc(-c3nnco3)cc2)c1,?,0,3,4µM*,-6%
CCCc1ncc(C(O)(c2ccccc2)c2ccc(C)cc2)n1C (configuration not stated),5%,-4,-6,?,-8%
COc1ccc(C(=O)Nc2cc(C)nn2-c2nc3ccccc3[nH]2)c(OC)c1,4µM*,2,-1,2.2µM*,3%
CCn1c(COc2ccccc2C)nc2ccccc21,?,10,12,?,?
COc1ccc(/C=C(/C(=O)c2cccs2)N2C=CC=CC2=C(C#N)C#N)cc1,2.8µM*,nt,-14,2.2µM*,-34%
CC1=C/C(=N\NC(=S)Nc2cccnc2)CC(C)(C)C1,3.2µM*,17,15,1.8µM*,2%
O=C(NNC(=S)NC1CCCCC1)c1sc2ccccc2c1Cl,13µM*,-3,-9,2.8µM*,17%
CCOC(=O)CNC(=O)C(Cc1ccccc1)NS(=O)(=O)c1ccc2c(c1)CCC(=O)N2 (configuration not stated),nt,10,5,nt,nt
Cc1nc2ccc(NC(=O)c3ccc(C)c(S(=O)(=O)N4CCOCC4)c3)cc2s1,nt,?,?,nt,0%
CC(=O)N1CCN(c2ccccc2NC(=O)c2cccs2)CC1,3%,-17,-11,-31%,4%
COc1ccc(-c2nc(NC(=O)C3CCN(c4nc5ccccc5o4)CC3)sc2C)cc1,?,-11,-14,-44%,15%
COc1ccc(-c2n[nH]c(=S)n2-c2cc(OC)ccc2OC)cc1,-13%,4,-2,10µM*,-1%
O=C(Cc1cccs1)NNC(=S)NC(=O)c1ccc(F)c(F)c1,5.6µM*,-1,-2,6.3µM*,12%
O=C1c2ccccc2-c2onc3ccc(NCCCn4ccnc4)c1c23,-23%,14,-78*,13µM*,-8%
CC1(c2nc3ccccc3[nH]2)CCC(=O)N1C1CC1 (configuration not stated),nt,1,2,nt,nt
CCC(=O)N(C1=C(NC)C(=O)c2ccccc2C1=O)C(C)C,-13%,nt,2,?,4%
CCN(C(=O)CSc1nc2n[nH]c(C)c2c(=N)n1-c1ccc(Cl)c(C)c1)c1cccc(C)c1,?,nt,-11,13µM*,14%
O=C(Nc1cccc(F)c1)N1CC[C@@]2(CCCN(C(=O)c3ccco3)C2)C1,6%,nt,nt,-3%,nt
CCCCCS(=O)(=O)CCCCCCCCCCn1c(-c2ccc(O)cc2)c(C)c2cc(O)ccc21,20µM*,nt,nt,?,nt
Cc1c(CC(=O)NCC(=O)O)c(=O)oc2cc3occ(-c4ccccc4)c3cc12,-6%,1,?,1%,3%
